Bioassay records deposited in PubChem BioAssay by National Center for Advancing Translational Sciences (NCATS).
ELG1 repair inh – ELG1-dependent DNA repair inhibition; actives 2.3% (n = 330,000); AID 504467; HEK293T ELG1-luciferase reporter, luminescence, 16 h; DNA damage induced by 5-fluorouridine; Potency, µM (doses to about 46.1 µM), hits mostly inhibitors; also: nearly all actives have a fitted effect of over 55% in size
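DMSO vehicle served as the neutral condition. Each well held 2,000 cells given 5-fluorouridine plus compound; after 16 hr at 37 °C/5% CO2, ONE-Glo was added and luciferase measured 30 min later.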
TDP1 cell noCPT – qHTS for Inhibitors of human tyrosyl-DNA phosphodiesterase 1 (TDP1): qHTS in cells in absence of CPT. DT40 Tdp1-/- hTDP1 cells, no CPT, ATP luminescence, 48 h. Potency, µM (titrated, usually from 46.2 µM), hits mostly inhibitors. actives 15% (n = 420,000); also: nearly all actives have a fitted effect of over 55% in size
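Luminescent ATP content (CellTiter-Glo) served as the growth readout. Knockout chicken DT40 cells expressing human TDP1 were exposed to compounds without camptothecin for a minimum 48 hr at 37 °C.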
Giardia killer – kills Giardia lamblia; actives 0.15% (n = 340,000); AID 540267; activity change, % at 7.66 µM, hits read low; Giardia lamblia trophozoite viability; in the data active = activity change below about -80%; inconclusive = between about -30% and that limit;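 also: parasites exposed to compound for two days anaerobically before the ATP read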
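Killing of trophozoites was scored by loss of ATP luminescence after a 48 hrs anaerobic exposure to compounds at 37 deg C, using 100 cells per well.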
TDP1 cell CPT – DT40-hTDP1 cell growth loss with CPT; chicken DT40 Tdp1-/-;hTDP1 cells + 20 nM CPT, ATP luminescence, 48 h; actives 12% (n = 420,000); Potency, µM (titrated, usually from 46.2 µM), usual class: inhibitors; also: nearly all actives have a fitted effect of over 55% in size
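Chicken DT40 Tdp1-/- cells complemented with human TDP1, 400 cells/well, exposed to compounds plus 20 nM camptothecin for at least 48 h at 37 C; viability read as ATP content by CellTiter-Glo luminescence.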
IL1B secr inh – inflammasome signaling inhibition, IL-1 beta readout; THP-1 LPS/ATP IL-1B secretion, AlphaLISA, 16 h; active compounds read low; activity change, % at 57.5 µM; actives 4.7% (n = 360,000); in the data active = activity change below about -50%; inconclusive = mostly about -30% to -49%
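Secreted IL-1B measured by AlphaLISA bead assay after 16 h compound exposure of THP-1 cells; compounds (final up to 57.5 uM) added 1 h before LPS (250 ng/mL) and ATP (1.25 mM) stimulation; lower signal means less secretion.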
TDP1 block – inhibitors of human tyrosyl-DNA phosphodiesterase TDP1 | Q9NUW8 | recombinant TDP1, AlphaScreen DNA substrate cleavage | Potency, µM (doses to about 130 µM), hits mostly inhibitors | actives 0.28% (n = 350,000) | AID 485290; also: nearly all actives have a fitted effect of over 40% in size
Target sequence (Q9NUW8 whole entry, looked up): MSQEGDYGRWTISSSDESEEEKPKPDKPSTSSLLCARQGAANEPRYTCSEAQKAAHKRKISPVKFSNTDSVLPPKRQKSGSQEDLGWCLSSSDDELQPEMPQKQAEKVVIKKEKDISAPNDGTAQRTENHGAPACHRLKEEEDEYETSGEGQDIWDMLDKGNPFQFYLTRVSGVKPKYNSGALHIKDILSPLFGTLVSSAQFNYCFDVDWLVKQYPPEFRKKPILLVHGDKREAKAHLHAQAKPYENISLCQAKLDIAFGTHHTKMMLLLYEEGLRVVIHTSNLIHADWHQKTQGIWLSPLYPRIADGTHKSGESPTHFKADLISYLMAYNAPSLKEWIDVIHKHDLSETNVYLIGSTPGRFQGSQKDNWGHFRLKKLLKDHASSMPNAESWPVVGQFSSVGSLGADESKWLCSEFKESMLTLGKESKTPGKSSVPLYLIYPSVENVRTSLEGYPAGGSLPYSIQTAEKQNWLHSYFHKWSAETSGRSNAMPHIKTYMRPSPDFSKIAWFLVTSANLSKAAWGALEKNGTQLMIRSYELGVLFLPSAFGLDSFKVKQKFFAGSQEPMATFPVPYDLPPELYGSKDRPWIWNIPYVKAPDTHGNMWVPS
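Enzyme-compound mixtures sat 15 min at room temperature, followed by a 5 min reaction with 15 nM final substrate and 10 min with AlphaScreen beads. Recombinant human Tdp1 was used at 1 nM final.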
Numbers stand for hits. A selection: hits, their analogues and other compounds. The true share with any hit is near 19%. Unless noted, calls follow the shape of the dose curve; as a rule, active = well fitted curve in the direction sought with a large enough effect; inconclusive = small, poorly fitted or top-dose-only effect, or another doubt; inactive = no such curve, though single readings can be large; an effect the other way counts as inactive or inconclusive.

What do the screens show for `CC(=O)c1cccc(NS(=O)(=O)c2c(C)nc3sc(C)cn3c2=O)c1`?
TDP1 cell noCPT: 14.6µM; TDP1 cell CPT: 18.4µM; TDP1 block: inactive

How did Cc1ccc(N2C(=O)C(Cc3ccc(O)cc3)NC2=S)cc1C (stereo not drawn) do in these assays?
ELG1 repair inh: inactive; TDP1 cell noCPT: inactive; Giardia killer: inactive; TDP1 cell CPT: inactive; IL1B secr inh: inactive; TDP1 block: inactive

How did CCn1nc(C)c(CN2CCC3(CCC(CNC(=O)c4ccccc4)O3)CC2)c1C (stereo not drawn) do in these assays?
TDP1 cell noCPT: inactive; TDP1 cell CPT: inactive

What do the screens show for `Cc1ccc2nc(-c3c[nH]c4ccccc34)c(Nc3ccc(F)cc3)n2c1`?
TDP1 cell noCPT: 18µM; TDP1 cell CPT: 15µM; TDP1 block: inactive

What do the screens show for `COc1ccc(C(C)=O)cc1Cn1c(C)c(C(=O)NCc2cccc(Cl)c2)sc1=O`?
TDP1 cell noCPT: 21µM; TDP1 cell CPT: inconclusive; IL1B secr inh: inactive

What do the screens show for `Cc1ccccc1C(=O)Nc1sc2c(c1C(=O)N1CCC(C)CC1)CCC(C)C2` (stereo not drawn)?
TDP1 cell noCPT: 21µM; TDP1 cell CPT: 15µM

How did COc1cccc(NC(=O)CC(=O)c2ccc([N+](=O)[O-])cc2)c1 do in these assays?
ELG1 repair inh: inconclusive; TDP1 cell noCPT: inconclusive; Giardia killer: inactive; TDP1 cell CPT: inconclusive; IL1B secr inh: inactive

What do the screens show for `CC(C)Cn1cc(NC(=O)N2CCN(c3ccccc3F)CC2)c2ccccc2c1=O`?
TDP1 cell noCPT: inconclusive; TDP1 cell CPT: inconclusive; TDP1 block: inactive

Results for CCCC[C@H]1C2=C3[C@@H](CC(C(=O)OC)=C[C@@H](C(=O)OC)[C@H]3C(C)(C)C2=O)n2c(=O)n(C)c(=O)n21 ?
Giardia killer: inactive; TDP1 block: inactive

Results for Nc1ccc(C(=O)n2c3ccccc3c3ccccc32)cc1 ?
ELG1 repair inh: inactive; TDP1 cell noCPT: 2.3µM; Giardia killer: inactive; TDP1 cell CPT: 1.8µM; IL1B secr inh: inactive; TDP1 block: inactive

Results for Cc1sc(NC(=O)C2c3ccccc3Oc3ccccc32)c(C(=O)OC(C)C)c1C ?
TDP1 cell noCPT: inconclusive; TDP1 cell CPT: 18µM; TDP1 block: inactive

Results for Fc1ccccc1NC(=S)NCCc1ccccc1 ?
ELG1 repair inh: inconclusive; TDP1 cell noCPT: 9.2µM; Giardia killer: inactive; TDP1 cell CPT: 7.3µM; IL1B secr inh: inactive; TDP1 block: inactive

Results for COC(=O)c1ccc(C(=O)OC)c(NC(=O)c2c(-c3ccccc3)noc2C)c1 ?
TDP1 cell noCPT: 6.51µM; TDP1 cell CPT: 6.51µM

Results for O=C(NCCN1CCN(c2cccc(Cl)c2)CC1)c1ccc(CSc2nc3ccncc3[nH]2)cc1 ?
ELG1 repair inh: inconclusive; TDP1 cell noCPT: inconclusive; Giardia killer: inactive; TDP1 cell CPT: inconclusive; IL1B secr inh: -63; TDP1 block: inactive

Results for Cc1cc(C)nc(-n2nc(C)c(Br)c2Nc2ccc(Br)cc2)n1 ?
ELG1 repair inh: inconclusive; TDP1 cell noCPT: inconclusive; Giardia killer: inactive; TDP1 cell CPT: inconclusive; IL1B secr inh: inconclusive; TDP1 block: inactive

Results for Cn1nc([N+](=O)[O-])nc1Sc1nnnn1-c1cccc(C(=O)O)c1 ?
ELG1 repair inh: inactive; TDP1 cell noCPT: inactive; Giardia killer: inactive; TDP1 cell CPT: inactive; IL1B secr inh: inactive; TDP1 block: inactive

What do the screens show for `CC(=O)c1ccc(Nc2cc(C)nc3c(C)cc(C)cc23)cc1`?
ELG1 repair inh: inconclusive; TDP1 cell noCPT: 4.6µM; Giardia killer: inactive; TDP1 cell CPT: 4.6µM; IL1B secr inh: -95; TDP1 block: inactive

What do the screens show for `O=C(Nc1ccc(-c2nc3ccccc3o2)c(O)c1)c1cc(-n2cnnc2)ccc1Cl`?
ELG1 repair inh: 21µM; TDP1 cell noCPT: inconclusive; Giardia killer: inactive; TDP1 cell CPT: 26µM; IL1B secr inh: inactive; TDP1 block: inactive

How did Cc1cc(Cl)ccc1NC(=O)CN1C(=O)COc2ccc(S(=O)(=O)N3CCC(C)CC3)cc21 do in these assays?
TDP1 cell noCPT: inactive; TDP1 cell CPT: inactive; TDP1 block: inactive

What do the screens show for `CCOC(=O)N1CCN(S(=O)(=O)c2ccc(C)cc2)C1c1ccc(OC)cc1` (stereo not drawn)?
ELG1 repair inh: inconclusive; TDP1 cell noCPT: inconclusive; Giardia killer: inactive; TDP1 cell CPT: inconclusive; IL1B secr inh: inactive; TDP1 block: inactive

How did O=C1[C@H](CC[C@H](O)c2ccc(F)cc2)[C@@H](c2ccc(O)cc2)N1c1ccc(F)cc1 do in these assays?
TDP1 cell noCPT: inactive; TDP1 cell CPT: inconclusive; TDP1 block: inactive

Results for Cn1c(=O)cc(SCC(=O)N2CCN(c3ccccc3F)CC2)c2cc(Cl)ccc21 ?
TDP1 cell noCPT: inconclusive; TDP1 cell CPT: inconclusive; TDP1 block: inactive

Results for O=c1[nH]c(N2CCN(c3ccccc3)CC2)nc2c1CCCC2 ?
ELG1 repair inh: inconclusive; TDP1 cell noCPT: 23µM; Giardia killer: inconclusive; TDP1 cell CPT: inconclusive; IL1B secr inh: inactive; TDP1 block: inactive

How did COc1ccc(NC(=O)CSc2nc(-c3ccc(OC)cc3)cc(=O)[nH]2)cc1 do in these assays?
TDP1 cell noCPT: inactive; TDP1 cell CPT: inactive

How did Cc1cccc(N2CCN(C(=O)c3ccc4c(c3)N(Cc3cccc(Cl)c3)C(=O)c3ccccc3S4=O)CC2)c1C (stereo not drawn) do in these assays?
TDP1 cell noCPT: 5.2µM; TDP1 cell CPT: 3.7µM; TDP1 block: inactive

What do the screens show for `COc1ccc(NS(=O)(=O)c2ccc(NC(=S)NCC3CCCO3)cc2)cc1` (stereo not drawn)?
ELG1 repair inh: inactive; TDP1 cell noCPT: inconclusive; Giardia killer: inactive; TDP1 cell CPT: 14.6µM; IL1B secr inh: inactive; TDP1 block: inactive

What do the screens show for `CCOc1cc(S(=O)(=O)NCc2ccc(OC)cc2)c(OCC)cc1-n1cnnn1`?
ELG1 repair inh: inactive; TDP1 cell noCPT: 2.1µM; Giardia killer: inactive; TDP1 cell CPT: 4.1µM; IL1B secr inh: inactive; TDP1 block: inactive

Results for COc1ccc(N2C(=O)C(CC(=O)Nc3ccccc3)N(Cc3cccs3)C2=O)cc1 (stereo not drawn) ?
ELG1 repair inh: inactive; TDP1 cell noCPT: inconclusive; Giardia killer: inactive; TDP1 cell CPT: inconclusive; IL1B secr inh: inactive

Results for Cc1c(C=O)c2ccccc2n1CCOc1ccccc1F ?
ELG1 repair inh: inactive; TDP1 cell noCPT: 10µM; Giardia killer: inactive; TDP1 cell CPT: 23µM; IL1B secr inh: inactive

What do the screens show for `COc1ccc(Br)cc1C(=O)NC(=S)Nc1c(C)n(C)n(-c2ccccc2)c1=O`?
ELG1 repair inh: inactive; TDP1 cell noCPT: inactive; Giardia killer: inactive; TDP1 cell CPT: inactive; IL1B secr inh: inactive

Results for CC(C)C(NC(=O)c1ccc(C(C)(C)C)cc1)C(=O)NCc1ccccn1 (stereo not drawn) ?
ELG1 repair inh: inconclusive; TDP1 cell noCPT: inconclusive; Giardia killer: inactive; TDP1 cell CPT: 9.2µM; IL1B secr inh: inactive; TDP1 block: inactive

What do the screens show for `CCCc1cc(=O)[nH]c(SCC(=O)Nc2ccc([N+](=O)[O-])cc2C#N)n1`?
ELG1 repair inh: inactive; TDP1 cell noCPT: inactive; Giardia killer: inactive; TDP1 cell CPT: inconclusive; IL1B secr inh: inactive; TDP1 block: inactive

What do the screens show for `COc1ccccc1NC(=O)c1cc(=O)c2ccc(C)c(C)c2o1`?
TDP1 cell noCPT: inactive; TDP1 cell CPT: inactive; TDP1 block: inactive

What do the screens show for `CCCCNC(=O)CCc1c(C)nc2c(c(C)nn2-c2ccccc2)c1C`?
ELG1 repair inh: inactive; TDP1 cell noCPT: 18.4µM; Giardia killer: inactive; TDP1 cell CPT: 18.4µM; IL1B secr inh: inactive; TDP1 block: inactive
